Source: PubChem BioAssay (Tox21)
Unmarked numbers belong to inactive results. Records with an inconclusive call do not appear. The source made the active and inactive calls. Unless noted, calls follow the shape of the dose curve; as a rule, active = well fitted inhibition curve with a large enough effect in the repeat runs (not every such curve was filed as active); inconclusive = weak or mixed curves; inactive = flat fitted curve, though single readings scatter.

system: not listed separately; assay: qHTS assay to identify small molecule agonists of the TGF-beta/Smad signaling pathway (AID 1346859; active = well fitted activation curve with a large enough effect in the signal ratio in the repeat runs, not every such curve was filed as active; the % refers to the signal ratio); settings: SBE-bla HEK293T, TGF-beta/Smad beta-lactamase reporter, 5 h; series mostly up to 76.8 µM; activation: at the top concentration
In short: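 SBE-bla HEK 293T, 4,000 cells/well, plated o/n; cpd in DMSO, 5 hr, 37 C/5% CO2; B/G FRET substrate 2 hr RT; ex 405, em 460/530 nm.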
% is scaled to controls: 0 for no effect and ±100 for the full control effect.

SMILES	activation	outcome
Nc1nc(Cl)nc2c1ncn2[C@@H]1O[C@H](CO)[C@@H](O)[C@@H]1F	2.64% [at 35.3 µM]	
CN1Cc2cc(C(=O)N3CCC(C4CCNCC4)CC3)ccc2N[C@@H](CC(=O)O)C1=O	3.59% [at 35.3 µM]	
O=C(NCCCN1CCOCC1)c1ccc(Cl)cc1	2.68% [at 35.3 µM]	
COc1cc2[nH]c(=O)[nH]c(=O)c2cc1OC	0.366% [at 35.3 µM]	
C=CC(=O)NCOCC(C)C	-0.317%	
CC(C)(CCl)c1ccccc1	-3.39%	
CC(=O)Nc1ccccc1C	-1.38%	
CC(CCO)CCc1ccccc1 (configuration not stated)	2.19%	
CC#N	1.08%	
CN1CCCN=C1/C=C/c1cccs1	-1.27% [at 35.3 µM]	
COC(=O)c1cc(S(N)(=O)=O)ccc1OC	2.54% [at 35.3 µM]	
CO[C@H]1O[C@H](CO)[C@@H](O)[C@H](O)[C@H]1O	2.52%	
CCCCN(CCCC)C(=S)SSC(=S)N(CCCC)CCCC	-0.383%	
COC(=O)c1cc(Cl)ccc1NS(=O)(=O)C(F)(F)F	0.457% [at 35.3 µM]	
CC1(C)C(=O)N(Br)C(=O)N1Cl	2.57%	
N#C[C@@H]1C[C@@H]2C[C@@H]2N1C(=O)[C@@H](N)C12CC3CC(CC(O)(C3)C1)C2	-5.62% [at 35.3 µM]	
CC(CCc1ccc2c(c1)OCO2)NN (configuration not stated)	-0.218% [at 35.3 µM]	
Cc1nc2ccccc2s1	-3.06%	
Nc1ccc(S(=O)(=O)O)c(N)c1	1.86%	
NC(=O)Nc1ccc(Cl)cc1	-2.09%	

SMILES	activation	outcome
O=Cc1c(Cl)cccc1Cl	0.362%	
CO[Si](C)(OC)OC	0.831%	
O=S1OCCO1	3.81%	
CCCOC(=O)c1ccc(N)cc1	-0.18% [at 35.3 µM]	
O=C(O)Cc1ccc(-c2ccccc2)cc1	-6.27% [at 35.3 µM]	
OCC1CC=CCC1 (configuration not stated)	0.12%	
C=CCCCCCCCCCCCCCCCC	2.93% [at 6.97 µM]	
C=CCOC(=O)/C=C\C(=O)OCC=C	-0.0972%	
Cc1oncc1C(=O)Nc1ccc(C(F)(F)F)cc1		inactive
CC(C)CCCCCOC(=O)CCCCC(=O)OCCCCCC(C)C	0.438%	
CC(=O)N(c1onc(C)c1C)S(=O)(=O)c1ccc(N)cc1	1.22% [at 35.3 µM]	
OC(CCCN1CCCCC1)(c1ccccc1)c1ccccc1	-1.88% [at 35.3 µM]	
CCn1cc(C(=O)O)c(=O)c2cc(F)c(N3CCNCC3)nc21	0.682% [at 35.3 µM]	
C[N+](C)(C)CCOC(N)=O	5.71% [at 35.3 µM]	
CCCOCCOCCO	0.241%	
CCCCCCCCCCCCCCCCBr	-2.16% [at 15.8 µM]	
c1ccc(COCc2ccccc2)cc1	0.59%	
CN1CCN(c2c(F)cc3c(=O)c(C(=O)O)cn4c3c2OCN4C)CC1	-0.914% [at 15.8 µM]	
O=C1OCCN1/N=C/c1ccc([N+](=O)[O-])o1	1.43% [at 35.3 µM]	

molecular target: Thyrotropin-releasing hormone receptor (Homo sapiens) (UniProt P34981); assay: qHTS assay to identify small molecule antagonists of the thyrotropin-releasing hormone receptor (TRHR) signaling pathway (AID 1346877); settings: TRHR-HEK293, TRH-induced calcium fluorescence, antagonist mode; series mostly up to 51.3 µM; activity, negative = inhibition: at the top concentration
Sequence (P34981 whole entry, looked up): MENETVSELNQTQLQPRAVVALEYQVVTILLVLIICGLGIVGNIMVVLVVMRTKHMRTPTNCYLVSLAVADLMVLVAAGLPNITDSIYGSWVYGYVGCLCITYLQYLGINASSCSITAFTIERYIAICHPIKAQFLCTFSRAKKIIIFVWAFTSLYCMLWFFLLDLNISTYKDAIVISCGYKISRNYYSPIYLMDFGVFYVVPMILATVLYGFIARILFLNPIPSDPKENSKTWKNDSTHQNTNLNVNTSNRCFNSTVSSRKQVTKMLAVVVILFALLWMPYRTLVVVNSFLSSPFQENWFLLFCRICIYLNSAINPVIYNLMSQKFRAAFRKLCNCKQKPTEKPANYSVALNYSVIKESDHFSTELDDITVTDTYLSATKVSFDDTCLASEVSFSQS
In short: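 TRHR-expressing HEK293 cells loaded with calcium dye for 2 h at 37 C; compounds pre-incubated 5 min at room temperature before TRH challenge at 1 nM final. Intracellular calcium fluorescence read kinetically for 3 min; 15 concentrations in triplicate.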

SMILES	activity, negative = inhibition
Nc1nc(Cl)nc2c1ncn2[C@@H]1O[C@H](CO)[C@@H](O)[C@@H]1F	0.0912% [at 23.6 µM]
CN1Cc2cc(C(=O)N3CCC(C4CCNCC4)CC3)ccc2N[C@@H](CC(=O)O)C1=O	1.21% [at 23.6 µM]
COc1cc2[nH]c(=O)[nH]c(=O)c2cc1OC	-2.11% [at 23.6 µM]
C=CC(=O)NCOCC(C)C	-4.5%
CC(C)(CCl)c1ccccc1	-1.16%
CC(=O)Nc1ccccc1C	0.381%
CC#N	4.18%
CO[C@H]1O[C@H](CO)[C@@H](O)[C@H](O)[C@H]1O	-4.24%
CCCCN(CCCC)C(=S)SSC(=S)N(CCCC)CCCC	0.856%
COC(=O)c1cc(Cl)ccc1NS(=O)(=O)C(F)(F)F	-0.869% [at 23.6 µM]
CC1(C)C(=O)N(Br)C(=O)N1Cl	-1.31%
CC(CCc1ccc2c(c1)OCO2)NN (configuration not stated)	-8.28% [at 23.6 µM]
O=Cc1c(Cl)cccc1Cl	1.22%
CO[Si](C)(OC)OC	-1.82%
O=S1OCCO1	-1.71%
O=C(O)Cc1ccc(-c2ccccc2)cc1	-0.468% [at 23.6 µM]
C=CCOC(=O)/C=C\C(=O)OCC=C	-0.353%
CC(C)CCCCCOC(=O)CCCCC(=O)OCCCCCC(C)C	3.95%
OC(CCCN1CCCCC1)(c1ccccc1)c1ccccc1	-5.19% [at 23.6 µM]
C[N+](C)(C)CCOC(N)=O	-12.5% [at 23.6 µM]
c1ccc(COCc2ccccc2)cc1	7.46%
CN1CCN(c2c(F)cc3c(=O)c(C(=O)O)cn4c3c2OCN4C)CC1	2.89% [at 10.5 µM]
O=C1OCCN1/N=C/c1ccc([N+](=O)[O-])o1	-2.39% [at 23.6 µM]
